High-throughput results from PubChem.
S1P2 antag – S1P2 (human) receptor antagonism; inhibition, % at 5 µM; hit rate 0.21% among 97,000; O95136; cell-based S1P2 antagonist assay, inhibition at 5 uM; in the data active = inhibition above about 45%;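 also: CRE beta-lactamase reporter cells expressing human S1P2 stimulated with S1P; 0% = agonist at EC80 alone and 100% = agonist plus reference antagonist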
Target sequence (O95136 whole entry, looked up): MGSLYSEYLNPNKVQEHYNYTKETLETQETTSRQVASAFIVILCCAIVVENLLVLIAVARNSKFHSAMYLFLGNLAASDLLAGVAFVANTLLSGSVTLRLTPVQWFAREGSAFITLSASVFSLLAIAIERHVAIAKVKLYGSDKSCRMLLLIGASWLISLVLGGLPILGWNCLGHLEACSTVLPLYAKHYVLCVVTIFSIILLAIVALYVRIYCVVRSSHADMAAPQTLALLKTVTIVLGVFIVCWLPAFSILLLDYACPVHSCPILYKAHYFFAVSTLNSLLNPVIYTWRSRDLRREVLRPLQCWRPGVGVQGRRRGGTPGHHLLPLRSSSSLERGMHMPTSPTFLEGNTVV
E-sel TNF inh – TNF alpha driven E-selectin expression inhibition; HUVEC TNFa-induced E-selectin immunofluorescence, high content; inhibition, % at 2 µM; hit rate 0.71% among 120,000; AID 1246;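 active = inhibition above the batch mean plus 3 SD, and confirmed as a hit on visual image review, cut at about 43% in these data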;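 also: 0% = TNF-stimulated DMSO wells and 100% = unstimulated control wells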
TNFa cytotox – HUVEC cytotoxicity counter-screen, TNF alpha stimulated. HUVEC TNFalpha-stimulated, Hoechst cell count, imaging. cell count reduction, % at 2 µM. hit rate 0.17% among 93,000. AID 848;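 active = cell count reduction exceeding the screen mean by over 5 SD, scaled to untreated wells per plate, cut at about 78% in these data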;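 also: cells counted after 24 h of TNF alpha exposure following the 1 h pretreatment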
VCAM1 TNFa inh – reduces TNF alpha induced VCAM1 expression in HUVEC; HUVEC TNFa-induced VCAM-1 immunofluorescence, high-content imaging; inhibition, % at 2 µM; hit rate 0.48% among 95,000; AID 802;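 active = inhibition above the batch mean plus 3 SD, with images confirmed as a hit by eye, cut at about 37% in these data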;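 also: 0% = TNF-stimulated DMSO wells and 100% = unstimulated control wells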
cytoskel mod – alters cytoskeleton assembly in HUVEC cells | HUVEC TNFa F-actin phalloidin imaging, high content | inhibition, % at 2 µM | hit rate 0.18% among 91,000;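 active = inhibition above the batch mean plus 3 SD and confirmed as a hit by visual image inspection, cut at about 30% in these data, passing the limit was not always enough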
S1P2 ag – activates the human S1P2 receptor | S1P2-expressing cell line, agonist reporter read-out | hit rate 0.46% among 97,000 | O95136 | activation, % at 4.5 µM | AID 729; in the data active = activation above about 16%;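 also: 0% = vehicle low control and 100% = maximal reference agonist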
* = called active by the depositor; ? = inconclusive; . = no result given. Compounds with a hit are over-represented: about 1.6% of the library has one in this group of screens.

SMILES	S1P2 antag	E-sel TNF inh	TNFa cytotox	VCAM1 TNFa inh	cytoskel mod	S1P2 ag
O=C(CSc1nc2ccc([N+](=O)[O-])cc2[nH]1)NCCc1ccccc1	-6.0	27.2	4.2	-5.7	-30.2	-4.6
O=C(NCCN1C(=O)CSC1=O)c1ccccc1	15.3	68.6*	-0.8	-2.2	-1.0	-5.9
C=CCc1cccc(/C=N/NC(=O)CCCNc2ccc(C)cc2)c1O	.	68.7*	.	.	.	.
O=C(CCN1C(=O)CSC1=O)Nc1ccccc1	13.7	11.6	37.9	2.6	29.2	-3.7
O=S(=O)(c1ccc2c(c1)C(=NO)c1cc(S(=O)(=O)N3CCCCC3)ccc1-2)N1CCCCC1	11.8	5.7	90.3*	99.8*	59.6*	-5.8
O=C(NC1=NCCS1)C1CC2CCC1C2 (stereo unspecified)	14.1	-9.4	-21.5	-2.5	35.2	18.3*
CC12CC(NC(=O)N1Cc1ccccc1)c1ccccc1O2 (stereo unspecified)	9.9	.	-1.9	-9.8	2.0	-1.0
CCc1ccc2c(Cl)c(C(=O)N/N=C/c3c[nH]c4ccccc34)sc2c1	5.8	-41.5	4.5	3.2	-5.3	-8.1
Cc1nc(SCC(=O)Nc2ccccc2)c2oc3ccccc3c2n1	-32.2	-57.4	-22.5	-30.4	14.0	16.6*
COc1ccc(OC)c(C2C3=C(COC3=O)Nc3cc4c(cc32)OCO4)c1 (stereo unspecified)	-1.2	0.1	75.7	96.4*	16.1	4.7
O=C(Nc1nccs1)c1cccc(N2C(=O)c3cccc4c([N+](=O)[O-])ccc(c34)C2=O)c1	-12.2	-13.0	-0.9	61.6*	-5.8	4.5
CC(C)C(=O)Nc1ccc(C(=O)NNC(=O)NC2CCCCC2)cc1	0.3	-52.5	27.7	36.1*	1.7	-7.0
O=C(Nc1cccc(-c2cn3ccccc3n2)c1)c1cccc(Cl)c1	2.1	56.9*	-25.2	-1.9	26.1	-2.6
CCN(CC(=O)NC1CCCCC1)S(=O)(=O)c1ccc(Cl)cc1	-10.3	-4.7	13.4	13.6	8.2	0.9
O=C(Nc1nnc(C2CC2)s1)c1cc([N+](=O)[O-])ccc1N1CCCCC1	.	-2.4	.	.	.	.
COc1cccc(C(=O)N2CCC(N3CC(C)OC(C)C3)CC2)c1 (stereo unspecified)	.	14.6	.	.	.	.
COCCn1c(SCc2nc3scc(-c4ccc(Cl)cc4)c3c(=O)[nH]2)nnc1-c1cccc(C)c1	.	-2.0	.	.	.	.
Cn1c(CN2CCCC2)nc2cc(NC(=O)COc3ccc([N+](=O)[O-])cc3)ccc21	.	6.4	.	.	.	.
Cc1nn(-c2ccccc2)c(Cl)c1CN(C(=O)CCl)c1cccc2ccccc12	.	95.8*	.	.	.	.
COc1ccc(CCNc2c(C)c(C)nc3ncnn23)cc1	68.7*	.	-9.7	7.7	44.8	-8.7
COc1cccc(NS(=O)(=O)c2cc(C)ccc2OC)c1	-5.9	-10.3	-27.9	9.7	-5.3	-5.3
CCc1nc(N)c(C#N)c(-c2ccc(OC)c(OC)c2)c1C	-20.3	-11.8	-20.2	9.4	-11.3	-1.1
CC(=O)OCC(=O)NCc1ccc2c(c1)OCO2	10.0	.	-30.6	23.5	-10.1	0.6
O=C(Cn1cccc1C(=O)c1ccccc1)NCCN1CCOCC1	8.9	-1.0	43.8	82.0*	?	-4.7
O=C1c2ccccc2-c2ccc(C(=O)N3CCCCC3)cc21	.	-3.4	.	.	.	.
SMILES	S1P2 antag	E-sel TNF inh	TNFa cytotox	VCAM1 TNFa inh	cytoskel mod	S1P2 ag
CCC(CC)n1[nH]c(=O)c2c(C)cc(C)nc21	14.1	-22.0	81.0*	49.2	3.5	-5.0
Clc1ccc(Nc2ccc(-n3ccnc3)nn2)cc1Cl	-29.1	65.0*	-20.8	16.9	4.9	-7.0
CNC(=O)c1c(C)noc1C	.	-2.9	.	.	.	.
Nc1nsc2ccccc12	49.5*	0.8	-18.5	-0.9	13.6	-2.8
Cc1ccc(-c2nc(NC(=O)c3nn(C)cc3[N+](=O)[O-])sc2C)cc1C	35.9	99.6*	36.3	88.6*	0.3	-5.0
COc1cccc(=O)c2c(C)n(-c3cc(C)cc(C)c3)c(C)c12	15.8	67.4*	-26.8	-18.7	-9.0	-3.7
CCn1cc(S(=O)(=O)CC(=O)Nc2cc(C)ccc2C)c2ccccc21	-14.2	62.0*	-3.0	26.3	8.4	-2.7
Nc1c(C(=O)NC2CCCC2)c2nc3ccccc3nc2n1/N=C/c1ccco1	2.4	-3.0	-11.6	5.4	2.4	2.4
Cc1cc(NC(=O)CSc2nc(C3CC3)nc3sc(C)c(C)c23)no1	-18.2	3.2	-9.6	2.9	7.1	9.2
CC1CN(C(=O)/C(C#N)=C2\N=C(NC(=O)c3ccccc3Cl)c3ccccc32)CC(C)O1 (stereo unspecified)	.	92.7*	.	.	.	.
Cc1ccc(OCn2c(=O)sc3ccccc32)cc1	-2.6	-35.9	-10.7	4.9	6.4	-4.4
CCc1n[nH]c2c1C(=O)CC(C)(C)C2	-19.1	53.9*	-11.3	6.3	1.8	-0.7
Cc1nc2sc(C(N)=O)c(N)c2c(C)c1CC(=O)c1ccccc1	.	3.6	.	.	.	.
OCCN(CCO)c1ncnc2c1sc1nc(N3CCOCC3)c3c(c12)CCCC3	-51.4	1.7	-3.7	-1.9	2.0	23.0*
C#CCOCCOCCOCCNc1nc(N2CCN(C(=O)Cn3cc(CC(C)O)nn3)CC2)nc(N2CCN(C(=O)[C@H](C)n3cc(CCCN=C(N)N)nn3)CC2)n1 (stereo partly specified)	.	-16.8	.	.	.	.
COc1ccc(NCc2nc3ccccc3n2CCOc2ccc(C)cc2)cc1	.	16.4	.	.	.	.
Cc1cc(-c2ccco2)n(CC(=O)NCc2ccco2)n1	-13.0	75.7*	-19.0	2.7	1.6	-8.9
CCc1ccc(C2=NN(c3ccc(S(N)(=O)=O)cc3)C(c3ccc(F)cc3)C2)cc1 (stereo unspecified)	-3.7	17.9	1.5	-8.8	21.4	17.1*
Cc1ccc(C(=O)C2=C(O)C(=O)N(CCCn3ccnc3)C2c2ccc(OC(C)C)cc2)o1 (stereo unspecified)	23.1	-4.8	18.8	14.7	23.8	-2.1
Cc1cc(NC(=O)CCN2C(=O)/C(=C/c3ccccc3Cl)SC2=S)no1	.	-40.5	.	.	.	.
CCOc1cc(/C=N\NC(=O)Cc2ccccc2)ccc1OCC(=O)Nc1ccc(C)c(C)c1	-6.6	-8.8	15.1	52.3*	-15.4	-1.2
CCc1nnc(NC(=O)[C@@H](NC(=O)c2ccc(C(C)(C)C)cc2)C(C)C)s1	.	9.2	.	.	.	.
CCn1cc(C(=O)Nc2ccc3c(c2)OCCO3)c2cc(OC)c(OC)cc2c1=O	1.1	.	30.1	-1.1	4.2	29.3*
CCC1=NC(c2ccccc2Cl)N(O)C1(C)C (stereo unspecified)	-19.7	9.8	70.5	58.7*	-9.0	-4.0
Cc1ccc2sc(-c3ccc(NC(=O)/C=C\C(=O)O)cc3)nc2c1	.	-14.9	.	.	.	.
Cc1[nH]n(-c2ccc([N+](=O)[O-])cc2)c(=O)c1N=Nc1nc2ccccc2s1	-1.2	19.1	-3.9	52.4*	5.8	-1.4
COc1ccccc1OC(C)C(=O)Nc1nc(-c2ccc(S(=O)(=O)N3CCOCC3)cc2)cs1 (stereo unspecified)	9.1	-20.6	-2.1	-16.6	-15.1	-8.2
COC(=O)c1c(NC(=O)CC2SC(N)=NC2=O)sc(C)c1C (stereo unspecified)	.	14.4	.	.	.	.
CCOC(=O)c1c(NC(=O)CSc2n[nH]c(CNc3ccccc3)n2)sc(C)c1C	-16.3	1.7	7.0	-5.9	-3.4	-1.8
